Here are results for twelve molecules from PubChem BioAssay (NCATS).

Assay [1] is described as follows: qHTS assay to identify small molecule inhibitors of chordoma cells - UCH-1 (AID 1259355). Note: % is set by controls: 0 for no effect and ±100 for the full control effect; nearly all actives have a fitted effect of over 55% in size. Particulars: UCH-1 chordoma viability, CellTiter-Glo, 48 h, combination; series mostly up to 46.1 µM. The method in brief: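 800 cells/well, overnight attach; compounds pinned at 15 concs, then auranofin/camptothecin/doxorubicin/rubitecan/topotecan combo added; 48hr 37 C, 5% CO2; CellTiter-Glo, 30min RT, luminescence.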

Assay [2] in a line: qHTS assay to identify small molecule inhibitors of chordoma cells - UCH-2 (AID 1259356). Note: % is set by controls: 0 for no effect and ±100 for the full control effect. Particulars: UCH-2 chordoma viability, CellTiter-Glo ATP luminescence, 48 h; series mostly up to 46.1 µM.
A short description of assay [3]: P-glycoprotein substrates identified in KB-8-5-11 adenocarcinoma cell line, qHTS therapeutic library screen (AID 1346987). Note: nearly all actives have a fitted effect of over 65% in size. Note: potency is the fitted concentration of half-maximal effect. The note with it: KB-8-5-11 (P-gp overexpressing) viability, CellTiter-Glo, 72 h; series mostly up to 44.5 µM. An outline of the steps:
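Human cervical adenocarcinoma KB-8-5-11 cells, selected in colchicine to over-express P-gp and assayed without it, were exposed for 72 h to titrated compounds. An ATP-based luminescent viability signal gave AC50.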

The target of assay [4] is Atrial natriuretic peptide receptor 1 (Homo sapiens) (UniProt P16066). Nature of the assay: Natriuretic polypeptide receptor (hNpr1) antagonism - Pilot screen (AID 1347049; calls by dose curve;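 note: HEK293 cells with hNpr1 and GloSensor cGMP luciferase stimulated by 0.1 nM hNppA; agonist-evoked cGMP luminescence read 20 min after hNppA addition; % is set by controls: 0 for no effect and ±100 for the full control effect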). The note with it: hNpr1 cells, antagonist mode cGMP read-out; series mostly up to 57.5 µM. The method in brief:
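Receptor antagonism read as cGMP-dependent luminescence in hNpr1/pGS-40F HEK293 cells: pre-read after 30 min compound exposure, post-read 20 min after hNppA agonist at 0.1 nM final, all at room temperature, protected from light; A-71915 titration as control.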

In assay [5] the target is Atrial natriuretic peptide receptor 2 (Homo sapiens) (UniProt P20594). The assay can be described thus: Natriuretic polypeptide receptor (hNpr2) antagonism - Pilot subtype selectivity assay (AID 1347050; calls by dose curve; note: % is set by controls: 0 for no effect and ±100 for the full control effect). Particulars: NPR2-expressing cells, cGMP antagonist-mode read-out; series mostly up to 38.3 µM. An outline of the steps:
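Antagonist mode: compounds (LOPAC1280, seven 1:5 dilutions) added 30 min before 1 nM hNppC stimulation of hNpr2-HEK293 cGMP-sensor cells; luminescence read before and 20 min after agonist at ambient temperature.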

The nature of assay [6]: NS1 protein of Zika virus - qHTS assay to identify small molecule inhibitors in human HEK 293 cells (AID 1347053).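 Note: plate controls were infected untreated cells for no effect and uninfected cells for full effect; nearly all actives have a fitted effect of over 55% in size.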 Particulars: HEK293 ZIKV MR766 infection, NS1 TR-FRET, 24 h; series mostly up to 46.1 µM. The method in brief:
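Read-out is a two-antibody TR-FRET for ZIKV NS1, normalized between uninfected cells and infected cells. Compound added 1 h before MR766 infection at MOI 0.5; human HEK 293 cells incubated 24 h, 37 C.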

Assay [7] deals with Parathyroid hormone/parathyroid hormone-related peptide receptor (Homo sapiens) (UniProt Q03431). Nature of the assay: qHTS for PTHR1 Agonists: Optimization Screen against the NCGC LOPAC library (AID 1347079). Note: 0% is about no effect. Particulars: HEK293 GP2 PTHR1 GloSensor cAMP luminescence, 1 h; series mostly up to 57.1 µM. An outline of the steps: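 Signal increase flags agonism. GP2 cells, derived from HEK-293, express human PTHR1 and a GloSensor cAMP construct.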
Parathyroid hormone/parathyroid hormone-related peptide receptor (Homo sapiens), sequence (Q03431 whole entry, looked up): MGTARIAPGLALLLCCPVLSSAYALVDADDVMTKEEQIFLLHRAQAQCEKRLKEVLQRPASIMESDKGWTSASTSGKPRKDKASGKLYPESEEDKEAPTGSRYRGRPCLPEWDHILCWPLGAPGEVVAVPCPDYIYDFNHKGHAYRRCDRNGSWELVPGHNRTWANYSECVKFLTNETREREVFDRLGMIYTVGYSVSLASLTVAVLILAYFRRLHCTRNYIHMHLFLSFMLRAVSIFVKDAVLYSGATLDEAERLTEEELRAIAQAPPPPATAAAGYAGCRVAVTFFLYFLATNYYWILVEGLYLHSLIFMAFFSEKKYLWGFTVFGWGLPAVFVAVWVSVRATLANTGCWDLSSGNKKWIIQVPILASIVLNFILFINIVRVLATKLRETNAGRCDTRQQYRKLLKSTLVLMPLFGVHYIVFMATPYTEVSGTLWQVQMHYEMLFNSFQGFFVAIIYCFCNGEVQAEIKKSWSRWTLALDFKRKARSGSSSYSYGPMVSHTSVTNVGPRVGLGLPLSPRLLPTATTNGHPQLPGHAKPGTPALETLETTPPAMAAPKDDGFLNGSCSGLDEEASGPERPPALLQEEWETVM

Assay [8] in a line: qHTS for Inhibitors of the Functional Ribonucleoprotein Complex (vRNP) of Lassa (LASV) Arenavirus: LASV Primary Screen - GLuc reporter signal (AID 1347082; calls by dose curve; tested in HEK293 reporter line; note: % is set by controls: 0 for no effect and ±100 for the full control effect; nearly all actives have a fitted effect of over 60% in size). Particulars: LASV minigenome vRNP, Gaussia luciferase reporter; series mostly up to 57.5 µM.
Assay [9] can be described thus: qHTS for Inhibitors of the Functional Ribonucleoprotein Complex (vRNP) of Lassa (LASV) Arenavirus: Viability assay - alamar blue signal for LASV Primary Screen (AID 1347083; calls by dose curve; tested in HEK293 reporter line; note: % is set by controls: 0 for no effect and ±100 for the full control effect; nearly all actives have a fitted effect of over 80% in size). Particulars: cell viability, alamar blue fluorescence (LASV minigenome counter-screen); series mostly up to 57.5 µM.
Assay [10] in a line: qHTS for Inhibitors of the Functional Ribonucleoprotein Complex (vRNP) of Lymphocytic Choriomeningitis Arenaviruses (LCMV): Viability assay - alamar blue signal for LCMV Primary Screen (AID 1347085; calls by dose curve; tested in HEK293 reporter line; note: % is set by controls: 0 for no effect and ±100 for the full control effect; nearly all actives have a fitted effect of over 80% in size). Particulars: alamar blue viability counter-screen, LCMV vRNP screen cells; series mostly up to 57.5 µM.
Assay [11] in a line: P-glycoprotein substrates identified in KB-3-1 adenocarcinoma cell line, qHTS therapeutic library screen (AID 1346986). Note: nearly all actives have a fitted effect of over 60% in size. Particulars: KB-3-1 parental cells viability, CellTiter-Glo, 72 h; at 44.5 µM (top of the series) unless noted. An outline of the steps: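 Dose-response cytotoxicity, KB-3-1 vs P-gp-high KB-8-5-11, no colchicine in assay medium. Read: CellTiter-Glo at 72 h.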

Assay [12] has as its target T1, Tyrosine-protein phosphatase non-receptor type substrate 1 (Homo sapiens) + Leukocyte surface antigen CD47 (Homo sapiens) (UniProt P78324+Q08722). Nature of the assay: CD47-SIRPalpha protein protein interaction - LANCE assay qHTS validation (AID 1347057; active = well fitted curve in the direction sought with a large enough effect in the signal ratio, with a control signal flat, not every such curve was filed as active; the % refers to the signal ratio; note: 0% is about no effect). Particulars: Recombinant CD47-His / biotin-SIRPalpha, TR-FRET ratio; series mostly up to 38.3 µM. The method in brief: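 Inhibition of soluble CD47/SIRPalpha ectodomain association by titrated compounds, measured as 665/615 nm time-resolved FRET ratio after sequential 30 min room-temperature incubations.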

Assay [13] concerns the target T1, Tyrosine-protein phosphatase non-receptor type substrate 1 (Homo sapiens) + Leukocyte surface antigen CD47 (Homo sapiens). Nature of the assay: CD47-SIRPalpha protein protein interaction - HTRF assay qHTS validation (AID 1347058; active = well fitted curve in the direction sought with a large enough effect in the signal ratio, not every such curve was filed as active; the % refers to the signal ratio; note: 0% is about no effect). The note with it: TR-FRET HTRF CD47-His / biotin-SIRPalpha binding, ratio 665/615; series mostly up to 38.3 µM. An outline of the steps:
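Soluble extracellular domains (6His-CD47, Avi-tag-biotinylated SIRPalpha) in PBS pH 7.4 with 0.05% IGEPAL CA-630. Compounds were preincubated 30 min at RT with CD47 and anti-His-Eu, then SIRPalpha and SAV-XL665 were added. TR-FRET 665/615 ratio.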

Assay [14] shares this target. The assay can be described thus: CD47-SIRPalpha protein protein interaction - Alpha assay qHTS validation (AID 1347059).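 Note: bead proximity luminescence from CD47 binding SIRPalpha after compound preincubation with SIRPalpha; % is set by controls: 0 for no effect and ±100 for the full control effect.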 Particulars: AlphaScreen CD47-His/biotin-SIRPalpha binding, LOPAC; series mostly up to 38.3 µM. The method in brief: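 AlphaScreen signal between CD47-His (12.5 nM) and biotin-SIRPalpha (25 nM) soluble extracellular domains, bead-captured via Ni-NTA and streptavidin. Compounds, in 7-point titrations, met SIRPalpha 30 min before CD47; PBS pH 7.4 with 0.05% IGEPAL.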

The nature of assay [15]: qHTS Screen of the MIPE 4.0 Collection Against Ewings Sarcoma (EW8) (AID 1259255).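 Note: 100% = DMSO-treated cells and 0% = medium-only wells without cells; nearly all actives have a fitted effect of over 35% in size.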 The note with it: EW8 Ewing sarcoma viability, CellTiter-Glo, 48 h; series mostly up to 45.8 µM. An outline of the steps:
(§1)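 Cells plated in serum-containing RPMI (5% FBS) and treated with compound dilutions for 48 h. Readout luminescent viability; normalization relied on vehicle (no inhibition) and media-only columns (full inhibition).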

Assay [16] in a line: qHTS Screen of the MIPE 4.0 Collection Against Ewings Sarcoma (TC71) (AID 1259253).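 Note: 100% = DMSO-treated cells and 0% = medium-only wells without cells; nearly all actives have a fitted effect of over 40% in size.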 Particulars: TC71 Ewing sarcoma viability, CellTiter-Glo, 48 h; series mostly up to 45.8 µM. The method in brief: as §1
Assay [17] can be described thus: qHTS Screen of the MIPE 4.0 Collection Against Ewings Sarcoma (TC32) (AID 1259256). Note: potency is the fitted concentration of half-maximal effect; nearly all actives have a fitted effect of over 45% in size. Particulars: TC32 Ewing sarcoma viability, CellTiter-Glo, 48 h; series mostly up to 45.8 µM. The method in brief:
as §1

Assay [18] in a line: Identifying Small Molecule Inhibitors of Pancreatic Cancer Stem Cells (SN12C, Adherent) (AID 1259358).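 Note: cell survival measured after 48 h of compound exposure.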 Particulars: viability/growth inhibition; series mostly up to 46.1 µM. An outline of the steps:
(§2)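 Pre-formed 14-day tumor spheroids or adherent cells dosed and incubated 48 h, 37C, 5% CO2. Viability assessed by CellTiter-Glo.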

A short description of assay [19]: Identifying Small Molecule Inhibitors of Pancreatic Cancer Stem Cells (SN12C, Spheroid) (AID 1259360).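 Note: 100% = DMSO-treated cells and 0% = wells without cells.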 Particulars: series mostly up to 46.1 µM. An outline of the steps: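 Spheroids grown 14 days in stem cell media on hydrogel-coated nonadherent plates; 2D lines seeded directly. Compounds added after 4 h attachment, 48 h at 37C, 5% CO2; CellTiter-Glo luminescence normalized to DMSO (no inhibition) and no-cell wells (full inhibition).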

Assay [20] in a line: Identifying Small Molecule Inhibitors of Pancreatic Cancer Stem Cells (A278, Adherent) (AID 1259361).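 Note: viability read after 48 h compound exposure; 100% = DMSO-treated cells and 0% = cell-free media-only wells; nearly all actives have a fitted effect of over 35% in size.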 Particulars: series mostly up to 46.1 µM. The method in brief: as §2

A number with no mark means an inactive call. Results filed as inconclusive are left out. Active and inactive are the calls of the source. Unless noted, calls come from the whole dose curve; as a rule, active = well fitted curve in the direction sought with a large enough effect; inconclusive = small, poorly fitted or top-dose-only effect, or another doubt; inactive = no such curve, though single readings can be large; an effect the other way counts as inactive or inconclusive.

Atrial natriuretic peptide receptor 1 (Homo sapiens), sequence (P16066 whole entry, looked up): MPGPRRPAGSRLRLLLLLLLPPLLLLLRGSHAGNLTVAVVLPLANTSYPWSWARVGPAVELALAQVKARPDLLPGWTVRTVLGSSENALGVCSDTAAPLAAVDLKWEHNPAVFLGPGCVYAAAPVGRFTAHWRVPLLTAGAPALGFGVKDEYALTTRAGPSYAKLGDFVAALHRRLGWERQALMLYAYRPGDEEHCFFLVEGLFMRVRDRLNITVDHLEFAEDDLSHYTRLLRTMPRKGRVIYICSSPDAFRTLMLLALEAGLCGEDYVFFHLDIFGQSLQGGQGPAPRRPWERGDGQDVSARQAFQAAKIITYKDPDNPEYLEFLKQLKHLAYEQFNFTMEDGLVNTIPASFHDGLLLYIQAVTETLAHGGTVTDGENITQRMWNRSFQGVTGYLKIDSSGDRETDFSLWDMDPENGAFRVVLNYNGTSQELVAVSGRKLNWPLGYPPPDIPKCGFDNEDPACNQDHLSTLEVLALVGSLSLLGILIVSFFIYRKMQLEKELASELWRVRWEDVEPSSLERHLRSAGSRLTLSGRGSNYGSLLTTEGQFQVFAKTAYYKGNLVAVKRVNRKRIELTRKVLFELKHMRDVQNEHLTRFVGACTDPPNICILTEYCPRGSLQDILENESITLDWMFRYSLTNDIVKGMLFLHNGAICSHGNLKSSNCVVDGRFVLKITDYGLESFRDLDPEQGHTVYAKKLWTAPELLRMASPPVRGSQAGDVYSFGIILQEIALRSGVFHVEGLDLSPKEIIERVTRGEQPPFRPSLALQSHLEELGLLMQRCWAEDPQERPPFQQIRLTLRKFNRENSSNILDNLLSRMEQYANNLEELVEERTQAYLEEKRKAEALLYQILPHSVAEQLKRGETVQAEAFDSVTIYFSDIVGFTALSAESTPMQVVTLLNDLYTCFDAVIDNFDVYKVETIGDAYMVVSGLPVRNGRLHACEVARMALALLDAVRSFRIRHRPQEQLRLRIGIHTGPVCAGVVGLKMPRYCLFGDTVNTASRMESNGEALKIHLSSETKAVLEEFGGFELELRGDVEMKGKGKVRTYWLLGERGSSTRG
Atrial natriuretic peptide receptor 2 (Homo sapiens), sequence (P20594 whole entry, looked up): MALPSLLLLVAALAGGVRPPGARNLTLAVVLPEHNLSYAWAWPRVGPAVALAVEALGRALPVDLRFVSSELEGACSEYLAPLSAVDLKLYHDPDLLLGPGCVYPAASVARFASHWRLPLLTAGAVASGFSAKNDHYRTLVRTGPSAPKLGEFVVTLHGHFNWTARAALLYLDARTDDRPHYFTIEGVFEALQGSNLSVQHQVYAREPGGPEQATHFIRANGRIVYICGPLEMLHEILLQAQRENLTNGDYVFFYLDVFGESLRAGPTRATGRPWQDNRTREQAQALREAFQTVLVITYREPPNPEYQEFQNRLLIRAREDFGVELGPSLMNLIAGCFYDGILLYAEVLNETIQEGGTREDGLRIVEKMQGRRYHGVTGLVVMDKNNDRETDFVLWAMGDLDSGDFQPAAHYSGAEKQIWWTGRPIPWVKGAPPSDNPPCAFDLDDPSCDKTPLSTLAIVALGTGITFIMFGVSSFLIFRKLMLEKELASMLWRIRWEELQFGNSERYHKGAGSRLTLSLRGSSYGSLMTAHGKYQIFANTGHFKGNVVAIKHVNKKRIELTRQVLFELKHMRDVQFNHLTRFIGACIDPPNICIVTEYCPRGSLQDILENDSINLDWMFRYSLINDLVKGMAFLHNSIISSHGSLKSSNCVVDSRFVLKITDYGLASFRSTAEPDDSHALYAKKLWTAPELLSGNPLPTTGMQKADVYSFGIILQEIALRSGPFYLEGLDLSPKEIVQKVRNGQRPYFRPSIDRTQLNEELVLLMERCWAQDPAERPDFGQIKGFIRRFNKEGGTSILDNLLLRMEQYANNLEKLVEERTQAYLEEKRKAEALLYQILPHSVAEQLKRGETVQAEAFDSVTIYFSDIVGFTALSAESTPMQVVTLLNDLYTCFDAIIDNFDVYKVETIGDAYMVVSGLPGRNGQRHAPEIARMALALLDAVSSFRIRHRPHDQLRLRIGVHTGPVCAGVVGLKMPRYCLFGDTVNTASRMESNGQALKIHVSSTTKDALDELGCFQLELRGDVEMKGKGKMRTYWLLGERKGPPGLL
T1 sequence (P78324 whole entry, looked up, the tested form may be a part): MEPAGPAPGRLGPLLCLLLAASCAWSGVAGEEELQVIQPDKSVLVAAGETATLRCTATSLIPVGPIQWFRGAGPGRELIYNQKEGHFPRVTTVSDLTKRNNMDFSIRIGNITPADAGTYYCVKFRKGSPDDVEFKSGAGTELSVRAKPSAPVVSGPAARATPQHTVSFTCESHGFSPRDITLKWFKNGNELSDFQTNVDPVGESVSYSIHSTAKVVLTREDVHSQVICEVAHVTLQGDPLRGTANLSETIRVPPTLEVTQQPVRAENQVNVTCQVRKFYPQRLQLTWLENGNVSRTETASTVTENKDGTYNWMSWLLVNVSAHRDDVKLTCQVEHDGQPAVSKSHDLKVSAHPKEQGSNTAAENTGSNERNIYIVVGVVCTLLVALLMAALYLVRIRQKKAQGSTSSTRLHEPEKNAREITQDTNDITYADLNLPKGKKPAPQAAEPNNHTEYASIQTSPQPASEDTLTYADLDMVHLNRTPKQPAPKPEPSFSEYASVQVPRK
T1 sequence (Q08722 whole entry, looked up, the tested form may be a part): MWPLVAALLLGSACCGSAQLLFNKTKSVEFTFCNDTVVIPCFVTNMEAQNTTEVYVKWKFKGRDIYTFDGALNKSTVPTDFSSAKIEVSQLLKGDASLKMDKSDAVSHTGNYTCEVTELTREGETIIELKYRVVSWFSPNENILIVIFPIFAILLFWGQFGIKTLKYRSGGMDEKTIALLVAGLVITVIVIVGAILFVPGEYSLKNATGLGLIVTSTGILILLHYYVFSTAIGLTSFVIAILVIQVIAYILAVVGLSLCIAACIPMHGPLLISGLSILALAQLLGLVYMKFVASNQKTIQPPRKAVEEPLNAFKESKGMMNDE

As for `CCCCC/C=C\C/C=C\C/C=C\C/C=C\CCCC(=O)NCC(=O)O`, in [1], the activity, negative = inhibition was -4.51% [at 4.2 µM]. Further, in [2], the activity change, negative = inhibition is -22% [at 4.61 µM]. In addition, the activity change, negative = cytotoxicity in assay [3] was 0.883% [at 5.11 µM]. Also, the result in [4], in assay [5], in assay [6] and in assay [7] was inactive. Further, the Potency result in [8], in assay [9] and in assay [10] was “inactive” throughout.

In the case of `CCCCCN(C)CCC(O)(P(=O)(O)O)P(=O)(O)O`, the outcome in assay [1], in assay [2], in assay [11], in assay [6], in [12] and in [13] was inactive. Further, the outcome in assay [14] was inactive. The Potency entry in assay [3], in assay [8], in [9] and in assay [10] was “inactive” throughout.

With `NC(=O)c1cc([N+](=O)[O-])cc([N+](=O)[O-])c1`, the outcome in [1], in assay [2] and in [6] was inactive. Also, the Potency entry in assay [3], in assay [8], in assay [9] and in assay [10] was “inactive” in each case.

For the molecule `O=C(Nc1ccc(Br)cc1)c1cc(Br)cc(Br)c1O`, the outcome in assay [1], in assay [2] and in assay [6] was inactive. In addition, the Potency in [3] was 4.61 µM (active). The Potency entry in assay [8], in [9] and in assay [10] was “inactive” each time.

On to `C=C(C)[C@H]1CN[C@H](C(=O)O)[C@H]1CC(=O)O`, for which the result in assay [1], in assay [2], in assay [4], in [5], in assay [6] and in [12] was inactive. The outcome in assay [13], in assay [14] and in assay [7] was inactive. Besides, the Potency result in assay [3], in assay [8], in assay [9] and in assay [10] was “inactive” throughout.

`C=CCN1C[C@H](C)N([C@H](c2ccc(C(=O)N(CC)CC)cc2)c2cccc(OC)c2)C[C@H]1C`: the outcome in [1] and in assay [2] was inactive. Further, the outcome in assay [11] was “inactive [at 9.29 µM]”. Moreover, the activity change, negative = cytotoxicity in assay [3] is -6.15% [at 9.29 µM]. For the same molecule, the Potency entry in assay [8], in assay [9] and in assay [10] was “inactive” each time.

Take `CCC1(CC)C(=O)C=CNC1=O`: the outcome in assay [1], in assay [2] and in assay [6] was inactive. Further, the Potency result in assay [3], in assay [8], in assay [9] and in [10] was “inactive” each time.

On to `O=C1Nc2ccc(Cl)cc2C(c2ccccc2)=NC1O` (configuration not stated), for which the outcome in assay [1] and in assay [2] was inactive. In assay [3], the Potency result was “inactive”.

On to `CC(C)C[C@H](CN)CC(=O)O`, for which the molecule was called inactive in assay [15], in [2] and in assay [6]. Besides, the Potency result in assay [3], in assay [8], in [9] and in [10] was “inactive” throughout.

As for `CC(=O)OCC1=C(C(=O)O)N2C(=O)[C@@H](N)[C@H]2SC1`, the outcome in assay [1], in assay [2] and in assay [11] was inactive. The Potency entry in assay [3], in assay [8], in assay [9] and in [10] was “inactive” throughout.

For the molecule `O=P1(N(CCCl)CCCl)NCCCO1` (configuration not stated), the Potency entry in assay [16], in assay [3], in [8], in [9] and in [10] was “inactive” in each case. In addition, the molecule was classed as inactive in assay [15], in [1], in [2], in assay [18], in assay [19] and in assay [20]. The result in assay [4], in assay [5], in [6], in assay [12], in assay [13] and in assay [14] was inactive. The result in [7] was inactive. Also, the Potency in assay [17] was 0.0021 µM (active).

With `C[C@]12CC[C@H]3[C@@H](CC[C@@]45O[C@H]4C(O)=C(C#N)C[C@]35C)[C@H]1CC[C@H]2O`, the Potency in assay [17] is 20.9 µM (active). Besides, the molecule was called inactive in [6]. Further, the Potency entry in assay [8] and in assay [9] was “inactive” each time.
